The full list was thinned out, with hits kept by preference.
hDAT+cocaine = changed hDAT dopamine uptake under cocaine IC80, either direction, primary screen, cocaine antagonist project, cell-based, LLC-PK1 hDAT, [14C]-dopamine uptake, MLSMR. hit rate 1.3% among 110,000. B-score at 10 µM. LLC-PK1 hDAT cells, [14C]-dopamine uptake with cocaine IC80; actives deviate in either direction. Sodium-dependent dopamine transporter (Homo sapiens), Q01959;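 active means Z score or B-score, a plate-position-corrected score, falls beyond the plate's 99.7% confidence bounds, in either direction; inactive means both scores lie inside the 99.7% bounds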;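 further: scored against the spread of the other compound wells on the same plate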
Target sequence (Q01959 whole entry, looked up): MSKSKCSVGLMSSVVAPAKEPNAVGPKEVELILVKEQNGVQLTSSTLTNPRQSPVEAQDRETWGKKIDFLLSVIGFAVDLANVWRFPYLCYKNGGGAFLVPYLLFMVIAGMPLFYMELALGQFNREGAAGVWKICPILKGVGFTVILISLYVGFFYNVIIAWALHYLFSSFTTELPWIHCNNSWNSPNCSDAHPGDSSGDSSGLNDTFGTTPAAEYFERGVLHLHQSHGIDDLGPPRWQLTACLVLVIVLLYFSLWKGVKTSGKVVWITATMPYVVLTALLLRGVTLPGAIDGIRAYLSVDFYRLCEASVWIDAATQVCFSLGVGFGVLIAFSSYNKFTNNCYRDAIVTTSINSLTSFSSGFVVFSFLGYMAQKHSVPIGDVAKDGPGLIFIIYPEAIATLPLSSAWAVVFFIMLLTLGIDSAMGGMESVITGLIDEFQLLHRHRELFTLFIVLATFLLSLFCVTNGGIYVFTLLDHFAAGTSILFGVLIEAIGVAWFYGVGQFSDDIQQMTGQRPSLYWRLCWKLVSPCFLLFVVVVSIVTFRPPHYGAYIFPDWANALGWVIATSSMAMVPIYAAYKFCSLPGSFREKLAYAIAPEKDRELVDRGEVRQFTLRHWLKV
ROCK2 blocker = inhibitors of human ROCK2 kinase, primary screen, biochemical, high-throughput, luminescence; Rho-associated protein kinase 2 (Homo sapiens), O75116; purified ROCK2, Kinase-Glo ATP depletion luminescence; inhibition, % at 6 µM; hit rate 0.35% among 60,000; AID 604, 2007;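 active means inhibition above the screen-wide mean inhibition plus 3 SD, cut at about 18% in these data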;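 further: plate controls were DMSO wells for no effect and Y-27632 control wells after no-enzyme background subtraction for full effect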
JNK3 inh = JNK3 kinase activity inhibitors, primary screen, biochemical, human, purified enzyme. AID 746, 2007. hit rate 0.61% among 60,000. HTS. inhibition, % at 8 µM; in the data active means inhibition above about 17%;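 further: 0% = DMSO and 100% = reference inhibitor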
PKA kinase inh = inhibitors of human PKA kinase activity, primary screen, biochemical, ATP-depletion luminescence, Kemptide substrate; cAMP-dependent protein kinase catalytic subunit alpha (Homo sapiens), P17612; PKA Kemptide phosphorylation, Kinase-Glo ATP luminescence; AID 524, 2006; inhibition, % at 6 µM; hit rate 0.1% among 65,000;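 active means inhibition above the screen-wide mean inhibition plus 3 SD, cut at about 21% in these data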
D1 allo mod = D1 CRE-luciferase signal change, two-sided – cell-based, HEK293 D1, dopamine EC30, D1 allosteric modulator project, primary screen | D(1A) dopamine receptor (Homo sapiens), P21728 | dopamine EC30 potentiation; actives deviate in either direction | B-score at 10 µM | hit rate 5.9% among 58,000;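 active means luminescence count or its row- and column-corrected plate score outside the 99.7% band of the plate's sample wells, on either side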
D1 PAM confirm = D1 receptor positive allosteric modulators, retest, confirmation, cell-based, HEK293 D1, CRE-luciferase, duplicate | shares compounds with D1 allo mod | dopamine EC30 potentiation; stronger effect = higher value | luminescence at 10 µM | hit rate 88% among 2,200;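 active means luminescence in either of two replicates above the same-plate mean plus 3 SD of the low-dose dopamine control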
D1 ag no DA = D1 receptor agonism without dopamine, confirmation, mechanism study for D1 allosteric modulator project, cell-based, HEK293 D1, CRE-luciferase, secondary assay 1; hit rate 0.8% among 1,900; luminescence at 10 µM; shares compounds with D1 allo mod; luminescence, no dopamine; stronger effect = higher value; AID 646, 2007; in the data active means luminescence above about 3900
Isoprot counter = counter-screen for D1 modulators: isoproterenol response in HEK293 cells; shares compounds with D1 allo mod; calls only at 10 µM; HEK293 D1 CRE-luciferase, isoproterenol EC30 counter-screen; hit rate 63% among 2,200;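 active means luminescence in either replicate above plate mean of wells with a partly effective reference agonist dose plus 3 SD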;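 further: isoproterenol raises cAMP through native beta-adrenoceptor Gs so signal bypasses D1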
* = called active by the depositor; i = inactive; nt = no result given; + = active, no number.

SMILES	hDAT+cocaine	ROCK2 blocker	JNK3 inh	PKA kinase inh	D1 allo mod	D1 PAM confirm	D1 ag no DA	Isoprot counter
Cn1c(=O)[nH]c(=O)c2c1nc(N1CCCC1)n2CCCSc1nc2ccccc2o1	0.22	nt	nt	-3	5.3*	17352*	2232	+
CC(C)Cc1nc(N2CCN(C(=O)Cc3ccccc3)CC2)c(C#N)c2c1COC(C)(C)C2	nt	8	5	3	nt	nt	nt	nt
COC(=O)c1ccccc1NC(=O)c1ccc2c(c1)OCCO2	0.78	1	-2	4	3.9*	11420*	1512	i
CCc1nnc2n1N=C(c1ccc(-c3cc(Cl)ccc3Cl)o1)CS2	-0.074	nt	nt	-4	-0.2	nt	nt	nt
CC1(C)CC(=O)C(CCC(=O)c2ccccc2)C(C)(C)N1 (configuration not stated)	0.099	0	1	8	4.7*	4348	1672	i
Cc1nnc(SCCn2c(N3CCCC(C)C3)nc3c2c(=O)[nH]c(=O)n3C)s1 (configuration not stated)	0.079	9	3	1	4.1*	9916*	1740	i
CCCNc1nc2c(c(=O)[nH]c(=O)n2C)n1Cc1cccc(Br)c1	1.1	nt	nt	8	0.96	nt	nt	nt
COc1ccc(Nc2nc(-c3sc(N)nc3C)cs2)cc1	0.081	8	4	11	-0.71	nt	nt	nt
O=C1OCCC1Sc1ncnc2sc3c(c12)CCC3 (configuration not stated)	-0.68	-1	4	4	5.2*	7272*	1564	i
CC(C)Cc1cc(-c2ccco2)c(C#N)c(N)n1	nt	4	8	7	28*	29116*	1732	+
COC(=O)c1sc2ccccc2c1NC(=O)c1cccs1	-0.65	-5	1	-6	19*	20828*	1756	+
CCCCn1c(-c2cc(Cl)ccc2OC)n[nH]c1=S	-0.031	2	1	2	0.67	nt	nt	nt
CCOc1ccc(-c2[nH]ncc2Oc2ccccc2OC)c(O)c1	-0.0075	0	-6	3	-0.82	nt	nt	nt
CC(=O)COc1ccc2c3c(c(=O)oc2c1)CCCC3	0.019	3	-1	9	4.9*	9956*	1048	+
Cc1nnc(NC(=O)CSc2nnc(Cc3cccn3C)n2-c2cccc(C(F)(F)F)c2)s1	1.1	-5	-5	4	3.4*	5796	1516	i
O=C(N/N=C/c1cccc(Oc2ccccc2)c1)c1ccccc1Br	0.52	nt	nt	nt	nt	nt	nt	nt
CC(C)NS(=O)(=O)c1ccc(CCC(=O)NCc2ccco2)cc1	-0.56	nt	nt	1	-0.074	nt	nt	nt
CN1CC2=Cc3ccccc3OC23Oc2ccccc2C=C3C1	-0.074	2	8	7	-0.84	nt	nt	nt
CCN(CC)CCCN1C(=O)C(=O)/C(=C(/O)c2cnn(-c3ccccc3)c2C)C1c1ccncc1 (configuration not stated)	nt	6	2	5	-0.16	nt	nt	nt
CC1(C)CC(=O)c2cc(OCC(=O)NCCCN3CCN(c4ccccc4F)CC3)ccc2O1	-0.46	-2	-10	-2	5.6*	6164*	nt	+
Cc1ccc2c(c1)N1C(=O)c3ccccc3C1C1=C(CC(C)(C)CC1=O)N2 (configuration not stated)	0.69	nt	nt	nt	nt	nt	nt	nt
O=C(C1CCC1)N1CCc2cc(S(=O)(=O)N3CCN(c4ccccn4)CC3)ccc21	0.61	5	-2	14	6.1*	10104*	nt	+
CCOC(=O)c1sc(N(Cc2ccccc2)C(=O)CSc2nnc(C3CC3)n2N)nc1C	0.22	nt	nt	7	6.2*	18736*	1688	+
CCCn1c(SCc2ccc(Cl)cc2)nc2c1c(=O)[nH]c(=O)n2C	0.049	6	8	9	5.2*	11480*	nt	+
Cc1nn2c(-c3ccncc3)nnc2c2ccccc12	-0.42	3	-7	17	2.7*	6068*	1544	+
SMILES	hDAT+cocaine	ROCK2 blocker	JNK3 inh	PKA kinase inh	D1 allo mod	D1 PAM confirm	D1 ag no DA	Isoprot counter
COc1ccc(O[C@H]2C=C[C@@H](c3ccccc3)O[C@@H]2COC(=O)CCC(C)=NO[C@@H]2O[C@H](COC(C)=O)[C@@H](OC(C)=O)[C@H](OC(C)=O)[C@H]2OC(C)=O)cc1	1.3	nt	nt	nt	nt	nt	nt	nt
COc1ccc(-c2nc(C#N)c(NCCCN(C)C)o2)cc1OC	2.6	6	-10	9	-0.68	nt	nt	nt
Cc1nc(-c2ccc(S(=O)(=O)N3CCCCCC3)cc2)cs1	1.2	-3	-2	4	2.7*	8332*	1844	i
COc1cccc(-n2c(SCc3c(C)noc3C)nnc2-c2cccc(S(=O)(=O)N(C)C)c2)c1	-0.13	6	2	6	9.1*	12244*	1492	+
O=C(CN1CCN(c2ccccn2)CC1)Nc1cc(C(F)(F)F)ccc1Cl	-1.1	0	-4	-5	0.48	nt	nt	nt
Cn1c(=O)c2c(nc(N3CCCCC3)n2CCSc2nc3ccccc3s2)n(C)c1=O	0.39	0	2	4	-0.1	nt	nt	nt
CCN(CC)C(=O)CSc1nc2cccnc2n1-c1ccccc1OC	-1.2	4	-1	4	0.32	nt	nt	nt
CC1=C(C(=O)Nc2cccnc2)C(c2ccc3c(c2)OCO3)C2=C(CCCC2=O)N1 (configuration not stated)	0.69	nt	nt	nt	nt	nt	nt	nt
CCNc1nc(SC(C)C(=O)OC)nc(N2CCOCC2)n1 (configuration not stated)	-0.09	nt	nt	9	7*	16348*	1712	+
Cc1nn2cc(-c3ccc(Cl)cc3)nc2s1	-0.3	3	-3	7	nt	nt	nt	nt
CC(C)(C)OC(=O)N1CCC(c2c(C(=O)O)cnn2-c2ccccc2)CC1	-0.65	-15	-3	-2	-1.6	nt	nt	nt
COc1ccc(Nc2nc(N)nc(SCc3nnc(C)s3)n2)cc1	0.59	5	0	6	5.7*	8828*	1624	+
CC(=O)Nc1ccc(NC(=O)C(C)OC(=O)CCC(=O)c2ccc(F)cc2)cc1 (configuration not stated)	-0.29	nt	nt	nt	nt	nt	nt	nt
Cc1ccc(S(=O)(=O)Nc2ccc(O)c3ncccc23)cc1	1.7	nt	nt	nt	nt	nt	nt	nt
CCC(C)(C)NC(=O)C(C)OC(=O)c1nsc(Cl)c1Cl (configuration not stated)	0.18	nt	nt	nt	nt	nt	nt	nt
Cc1cc(C)n2c3c(c(C#N)c2n1)CCCC3	-0.44	11	0	12	2.9*	9512*	1860	i
COc1ccc(-c2nnn(CC(=O)c3c[nH]c4ccccc34)n2)cc1OC	0.2	-2	0	5	8.1*	19116*	1776	+
COc1ccc(OC)c(NS(=O)(=O)c2ccc3c(c2)CCC(=O)N3)c1	0.0015	-1	-4	-2	-0.32	nt	nt	nt

Compound activity: PubChem BioAssay, several laboratories
